Data on 13 compounds can be found in PubChem BioAssay.

Each structure is given as a SMILES string. Active and inactive are the calls of the source.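 The calls were made as follows, unless noted: active = inhibition of the reporter signal at or above 50%; inactive = inhibition below 50%.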

Test [1] can be described thus: inhibitors of TNFa-induced NFkB p65 translocation, primary screen, imaging, HUVEC, MLSMR starter and 10KST1 sets (AID 438;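 active = inhibition above 20% together with a positive visual image hit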;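 also: compound added about 3h40 before a 20 min TNFalpha stimulation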;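 as to inhibition: signal is the nuclear over cytoplasmic p65 intensity ratio per well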). The conditions noted are these: HUVEC TNFa-induced p65 nuclear translocation; cell count: measured here: nuclei count (cytotoxicity indicator), at 2.08 µM; inhibition: at 2 µM, stronger effect = higher value, 0% TNFa-plus-vehicle, 100% no-TNFa wells.
A short description of test [2]: inhibitors of mutant huntingtin aggregation, primary screen, imaging, exon1htt(103Q)mCFP cells, high-content imaging (AID 483;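 active = visual image review flags a hit and inhibition of aggregation exceeds 20%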;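 also: compound exposure lasted 3 days before fixation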;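 as to nuclei count: percent of the per-plate median nuclei count of sample wells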). To be noted: exon1htt(103Q)mCFP cell line, aggregate imaging, at 2 µM; inhibition of aggregation: stronger effect = higher value; nuclei count: measured here: cell count, toxicity.
The nature of test [3]: inhibitors of E-selectin induction by TNFa, primary screen, imaging, HUVEC, immunofluorescence, MLSMR starter and 10KST1 sets (AID 487;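 active = visually confirmed hit in the image check and inhibition above 20%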;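 as to inhibition: signal is fraction of cell area covered by stained E-selectin grains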;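 as to nuclei count: 100% = median nuclei count of all wells on the same plate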). The conditions noted are these: HUVEC TNFalpha-induced E-selectin immunofluorescence imaging, at 2 µM; inhibition: stronger effect = higher value; nuclei count: measured here: cell number, toxicity.
Test [4] deals with Voltage-gated potassium channel subunit beta-2 (Rattus norvegicus) (UniProt P62483). Briefly: KvBeta enzyme negative modulators, primary screen, biochemical, NADPH fluorescence (AID 622;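 active = fluorescence slope higher than the sample average by over 3 SD, cut at about -0.22 in these data, passing the limit was not always enough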;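 also: slope of raw intensity against log time taken from 70 to 1610 s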). The conditions noted are these: recombinant KvBeta, 4-cyanobenzaldehyde reduction, at 10 µM, stronger effect = higher value.
Voltage-gated potassium channel subunit beta-2 (Rattus norvegicus), sequence (P62483 whole entry, looked up): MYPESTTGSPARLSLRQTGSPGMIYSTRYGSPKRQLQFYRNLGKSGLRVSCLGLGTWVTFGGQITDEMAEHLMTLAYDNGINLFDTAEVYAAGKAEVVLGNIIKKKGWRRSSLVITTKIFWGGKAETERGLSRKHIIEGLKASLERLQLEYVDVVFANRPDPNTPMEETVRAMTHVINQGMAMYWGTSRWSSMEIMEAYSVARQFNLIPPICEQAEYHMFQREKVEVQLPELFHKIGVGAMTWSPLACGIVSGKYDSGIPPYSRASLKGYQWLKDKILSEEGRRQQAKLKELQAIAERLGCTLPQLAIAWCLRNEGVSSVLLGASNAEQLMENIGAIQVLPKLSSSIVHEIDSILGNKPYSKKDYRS
The target is the same in test [5]. Briefly: KvBeta positive modulators, primary screen, biochemical, NADPH fluorescence (AID 623;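 active = NADPH fluorescence slope more negative than the mean of all samples by about 3 SD, 99.7% confidence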;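 also: fluorescence intensity change per second fitted from 20 to 320 s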). To be noted: Recombinant KvBeta, NADPH fluorescence decrease slope, 10 min; at 10 µM; stronger effect = lower value.
For test [6], the target named is Alpha-2C adrenergic receptor (Homo sapiens) (UniProt P18825). The test is described as follows: modulators of alpha2C/GIRK thallium flux, primary screen, cell-based, HEK293 alpha2C/GIRK1/2 (AID 624;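 active = fluorescence slope after compound addition differing from the mean of all screened samples at 99.7% confidence, in either direction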;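 also: slope of fluorescence ratio to pre-addition baseline per second over 15 to 24 s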). To be noted: thallium flux BTC fluorescence, at 10 µM, actives lie on both sides.
Alpha-2C adrenergic receptor (Homo sapiens), sequence (P18825 whole entry, looked up): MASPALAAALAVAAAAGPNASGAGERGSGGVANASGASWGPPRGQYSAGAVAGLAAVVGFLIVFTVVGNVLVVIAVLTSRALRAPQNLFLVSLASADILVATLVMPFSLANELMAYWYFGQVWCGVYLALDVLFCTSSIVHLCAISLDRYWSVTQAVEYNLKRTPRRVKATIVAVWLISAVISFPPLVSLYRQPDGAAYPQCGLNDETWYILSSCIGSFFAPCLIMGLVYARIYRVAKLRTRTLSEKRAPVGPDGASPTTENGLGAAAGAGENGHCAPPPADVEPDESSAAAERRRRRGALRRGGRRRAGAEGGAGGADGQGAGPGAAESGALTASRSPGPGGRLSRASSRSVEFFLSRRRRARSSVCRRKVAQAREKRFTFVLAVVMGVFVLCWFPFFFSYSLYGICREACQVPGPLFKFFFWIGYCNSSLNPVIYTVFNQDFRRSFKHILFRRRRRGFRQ
Test [7] is described as follows: inhibitors of Sendai virus-induced IRF3 signaling, primary screen, TLR/RLR signaling modifier project, cell-based, Sendai virus stimulus, luciferase, 10K MLSCN set (AID 602276;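 active = inhibition at or above 50% at 10 µM; inactive = inhibition below 50%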;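 also: firefly luciferase from ISG56 promoter only with Renilla not read in this screen; 0% = Sendai virus plus DMSO and 100% = medium plus DMSO without virus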). The conditions noted are these: HEK293 RL24 IRF3 luciferase reporter, at 10 µM, stronger effect = higher value.
Test [8] can be described thus: inhibitors of poly I:C-induced TLR3 signaling, primary screen, cell-based, poly I:C stimulus, luciferase, 10K MLSCN set (AID 602277). To be noted: HEK293-TLR3 RL24 IRF3 luciferase reporter, at 10 µM, stronger effect = higher value.

The term inhibition denotes the drop in the measured response relative to a control, in per cent. Turning to `OCc1nc2ccccc2n1CCCOc1ccccc1`, the cell count in test [1] stood at 291. Besides, the inhibition in test [1] is -6% (inactive); in test [3], -17.2% (inactive); in test [7] it was -34.5% (inactive); in test [8], -119% (inactive). For the same compound, the inhibition of aggregation in test [2] is 11.9% (inactive). Further, the nuclei count in test [2] amounted to 87%; in test [3], 96.5%. Further, the fluorescence slope in test [4] is -0.382 (inactive). For the same compound, the NADPH fluorescence slope in test [5] is -5.7e-05 (inactive). Besides, in test [6], the slope was 0.00561 (inactive).
Turning to `CCn1c(CCNC(=O)c2cccs2)nnc1SCC(=O)c1ccc(OC)cc1`, the cell count in test [1] is 263. Besides, the inhibition in test [1] was 0.8% (inactive); in test [3], -94.1% (inactive); in test [7], -4.44% (inactive); in test [8] it was -7.83% (inactive). In addition, in test [2], the inhibition of aggregation was -4.7% (inactive). The nuclei count was found to be 99.7% in test [2] and 115% in test [3]. Further, in test [4], the fluorescence slope is -0.398 (inactive). Besides, the NADPH fluorescence slope in test [5] is 2.4e-05 (inactive). For the same compound, in test [6], the slope was 0.00289 (inactive).
On to `CC(=O)c1c(C)nn(CC(O)COc2ccc3c(c2)CCC3)c1C` (stereo not drawn), for which the cell count in test [1] was determined as 751. Also, the inhibition is -4.3% (inactive) in test [1], -169% (inactive) in test [3], -13.5% (inactive) in test [7] and -41.8% (inactive) in test [8]. Moreover, the inhibition of aggregation in test [2] is 7.3% (inactive). The values for the nuclei count in test [2] and in test [3] were 97.4% and 126%, respectively. Also, the fluorescence slope in test [4] was -0.435 (inactive). For the same compound, in test [5], the NADPH fluorescence slope was 4e-05 (inactive). In addition, the slope in test [6] was 0.00662 (inactive).
Take `O=C1OC(N2CCN(c3ccccn3)CC2)c2ccccc21` (stereo not drawn): the cell count in test [1] is 697. The inhibition in test [1] was 9.1% (inactive); in test [3], 34.3% (inactive); in test [7], 19.9% (inactive); in test [8] it was 12% (inactive). For the same compound, in test [2], the inhibition of aggregation was -14.4% (inactive). Further, the nuclei count in test [2] was determined as 104%; in test [3] it was 88.3%. The fluorescence slope in test [4] is -0.633 (inactive). Further, the NADPH fluorescence slope in test [5] was -3.6e-05 (inactive). Moreover, the slope in test [6] is 0.00362 (inactive).
In the case of `COc1ccc(N(C(=O)c2ccco2)S(=O)(=O)c2cc(OC)ccc2OC)cc1`, in test [1], the cell count turned out to be 568. For the same compound, the inhibition is 4.3% (inactive) in test [1], 25.3% (inactive) in test [3], 8.61% (inactive) in test [7] and 20.5% (inactive) in test [8]. The inhibition of aggregation in test [2] is 7.3% (inactive). For the same compound, the figures for the nuclei count in test [2] and in test [3] were 97.7% and 93.2%, respectively. The fluorescence slope in test [4] is -0.343 (inactive). In test [5], the NADPH fluorescence slope was 9.2e-06 (inactive). In addition, in test [6], the slope is 0.00421 (inactive).
On to `CN1C(=O)C(O)(CC(=O)c2ccc(F)cc2)c2cc(Br)ccc21` (stereo not drawn), for which the cell count in test [1] came to 580. Further, the inhibition was 6% (inactive) in test [1], 16.6% (inactive) in test [3], 22.4% (inactive) in test [7] and 41.2% (inactive) in test [8]. In test [2], the inhibition of aggregation is 22.6% (inactive). The nuclei count came to 69.5% in test [2] and 97.6% in test [3]. The fluorescence slope in test [4] was -0.436 (inactive). For the same compound, the NADPH fluorescence slope in test [5] was -7.2e-05 (inactive). Also, the slope in test [6] is 0.0055 (inactive).
As for `CCn1ncc(C2=NOC(C(=O)Nc3ccc4c(c3)OCO4)C2)c1C` (stereo not drawn), the cell count in test [1] was found to be 640. For the same compound, the inhibition in test [1] was -0.3% (inactive); in test [3], -156% (inactive); in test [7] it was -17.8% (inactive); in test [8], -34% (inactive). Besides, the inhibition of aggregation in test [2] is 0.2% (inactive). The nuclei count was determined as 99.9% in test [2] and 112% in test [3]. In test [4], the fluorescence slope is -0.5 (inactive). Moreover, the NADPH fluorescence slope in test [5] was -0.000277 (inactive). The slope in test [6] is 0.00345 (inactive).
As to `Cc1ccc(-c2nc(N)n(C(=O)c3cccnc3)n2)cc1`, in test [1], the cell count worked out at 359. Further, the inhibition in test [1] was 5.5% (inactive); in test [3] it was -110% (inactive); in test [7], 0.795% (inactive); in test [8] it was 22.5% (inactive). Moreover, the inhibition of aggregation in test [2] was -19.9% (inactive). The nuclei count amounted to 113% in test [2] and 109% in test [3]. In test [4], the fluorescence slope was -0.339 (inactive). Further, the NADPH fluorescence slope in test [5] was -5.3e-06 (inactive). Further, the slope in test [6] is 0.00801 (inactive).
`CC(=O)N(CCc1ccccc1C)Cc1cc2cc3c(cc2[nH]c1=O)OCO3`: the cell count in test [1] stood at 251. For the same compound, the inhibition was 12.1% (inactive) in test [1], -68.1% (inactive) in test [3], 8.48% (inactive) in test [7] and 15.6% (inactive) in test [8]. Also, the inhibition of aggregation in test [2] is 1.2% (inactive). For the same compound, the results for the nuclei count in test [2] and in test [3] were 86.1% and 116%, respectively. For the same compound, in test [4], the fluorescence slope is -0.592 (inactive). The NADPH fluorescence slope in test [5] is -6.2e-05 (inactive). Also, in test [6], the slope was 0.00459 (inactive).
For `Nn1cc(-c2ccccc2)nc1SCC(=O)N1CCN(S(=O)(=O)c2ccccc2)CC1`, the cell count in test [1] came out at 341. In addition, the inhibition in test [1] is -17.9% (inactive); in test [3], -23.8% (inactive); in test [7], 8.62% (inactive); in test [8], 12.7% (inactive). The inhibition of aggregation in test [2] was 13.8% (inactive). In addition, the values for the nuclei count in test [2] and in test [3] were 102% and 106%, respectively. Besides, the fluorescence slope in test [4] is -0.421 (inactive). For the same compound, the NADPH fluorescence slope in test [5] was 4.3e-05 (inactive). Further, the slope in test [6] was 0.00477 (inactive).
Regarding `Cc1cc(C(=O)Nc2c(F)cc(F)cc2Br)no1`, in test [1], the cell count came to 338. For the same compound, the inhibition in test [1] is -3.2% (inactive); in test [3] it was -143% (inactive); in test [7] it was 3.46% (inactive); in test [8] it was -12% (inactive). Besides, in test [2], the inhibition of aggregation was 25.8% (inactive). Further, the nuclei count was 94.4% in test [2] and 103% in test [3]. For the same compound, the fluorescence slope in test [4] is -0.58 (inactive). The NADPH fluorescence slope in test [5] is 1.4e-05 (inactive). Moreover, in test [6], the slope was 0.0051 (inactive).
As to `CC(=O)c1ccc(NC(=O)c2cc(CC(C)C)on2)cc1`, in test [1], the cell count came out at 572. Also, the inhibition was -2.3% (inactive) in test [1], -3% (inactive) in test [3], -32.2% (inactive) in test [7] and -78% (inactive) in test [8]. In addition, the inhibition of aggregation in test [2] is 23.3% (inactive). Further, the nuclei count in test [2] stood at 97.8%; in test [3] it was 104%. Also, the fluorescence slope in test [4] is -0.606 (inactive). The NADPH fluorescence slope in test [5] was -2.3e-06 (inactive). Besides, the slope in test [6] was 0.00654 (inactive).
For `COCCCNC(=O)CSc1nc2ccc(N3CCOCC3)cc2c(=O)n1CCc1ccccc1`, in test [1], the cell count worked out at 369. Moreover, the inhibition is -1.6% (inactive) in test [1], 17% (inactive) in test [3], -0.853% (inactive) in test [7] and -8.93% (inactive) in test [8]. For the same compound, the inhibition of aggregation in test [2] is -0.2% (inactive). Besides, the figures for the nuclei count in test [2] and in test [3] were 104% and 113%, respectively. For the same compound, in test [4], the fluorescence slope was -0.558 (inactive). The NADPH fluorescence slope in test [5] was 1.6e-05 (inactive). Besides, the slope in test [6] was 0.00582 (inactive).
